Bioassay records from PubChem BioAssay.
EPAC1 agonist = activates human EPAC1 exchange factor; 360,000 tested, 0.073% active; EPAC1 agonist qHTS, biochemical assay; response scale: 100% = response to 6.5 mM cAMP; Potency, µM (highest dose often 154 µM), for inactives: at the top dose activation, most hits filed as activators; O95398; note: potency is the fitted concentration of half-maximal effect; nearly all actives have a fitted effect of over 60% in size
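Read-out is the fluorescence drop as BODIPY-GDP leaves Rap1B (480 nm excitation, 540 nm emission), recorded every 5 minutes over 30 minutes. Reactions held 100 nM EPAC1, 250 nM Rap1B–BODIPY-GDP and 50 uM GDP, with 6.5 mM cAMP setting full activation.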
EPAC2 ag = agonists of human EPAC2 (RAPGEF4). 360,000 tested, 0.079% active. AID 720711. EPAC2 activation, biochemical qHTS; response scale: 100% = 6.5 mM cAMP response. Potency, µM (doses to about 154 µM), without a hit: at the top dose activation, hits mostly activators; note: potency is the fitted concentration of half-maximal effect; nearly all actives have a fitted effect of over 50% in size
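qHTS, titration series. 100 nM EPAC2 / 250 nM Rap1B-BODIPY-GDP / 50 uM GDP; RT; ex 480/em 540 nm, 5-min reads to 30 min. Norm. to 6.5 mM cAMP = activation.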
PTHR1 agonist = agonists of human PTHR1 parathyroid hormone receptor; Q03431; HEK293 GP2 PTHR1 cells, GloSensor cAMP luminescence, 1 h; Potency, µM (doses to about 115 µM), for the others: at the highest dose activation, hits mostly activators; 410,000 tested, 0.075% active; note: potency is the fitted concentration of half-maximal effect; nearly all actives have a fitted effect of over 55% in size
Target sequence (Q03431 whole entry, looked up): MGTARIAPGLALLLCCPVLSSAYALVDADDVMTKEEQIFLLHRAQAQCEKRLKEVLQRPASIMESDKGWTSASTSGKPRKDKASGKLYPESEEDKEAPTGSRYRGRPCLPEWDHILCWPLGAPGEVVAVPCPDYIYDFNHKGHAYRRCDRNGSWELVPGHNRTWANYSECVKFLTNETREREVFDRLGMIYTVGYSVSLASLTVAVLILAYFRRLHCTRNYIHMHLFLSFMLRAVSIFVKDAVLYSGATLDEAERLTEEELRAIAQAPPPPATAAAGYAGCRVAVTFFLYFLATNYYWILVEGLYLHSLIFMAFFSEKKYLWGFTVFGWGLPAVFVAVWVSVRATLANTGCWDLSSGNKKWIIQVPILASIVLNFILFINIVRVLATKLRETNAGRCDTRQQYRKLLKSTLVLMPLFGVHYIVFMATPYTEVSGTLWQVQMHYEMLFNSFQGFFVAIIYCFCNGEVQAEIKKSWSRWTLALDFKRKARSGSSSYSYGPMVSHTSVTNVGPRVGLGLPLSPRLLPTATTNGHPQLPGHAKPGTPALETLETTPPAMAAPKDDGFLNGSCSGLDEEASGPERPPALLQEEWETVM
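HEK-293-derived GP2 cells expressing PTHR1 and a GloSensor cAMP reporter, 3,000/well, plated overnight, given luciferin plus IBMX (each 0.5 mM as added) for 1 h at 37 °C, then compound for 1 h at 37 °C. Luminescence was read after 15 min at room temperature.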
TSHR antagonist = human thyrotropin receptor antagonism. P16473. 330,000 tested, 0.2% active. activity change, negative = inhibition, % at 11.5 µM. TSHR-expressing cells, TSH-stimulated cAMP HTRF, 2 h; hits give low values;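 active = activity change below a set negative limit, meaning inhibition stronger than a set level, cut at about -70% in these data; inconclusive = activity change between two set negative limits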; note: % is set by controls: 0 for no effect and ±100 for the full control effect
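Freshly harvested TSHR cells receive pin-tooled compound, then EC80 TSH at 4nM final. After 2 hours at 37 deg C, antibody in lysis buffer and cAMP-d2 are added; 30 minutes at ambient temperature precede the HTRF read.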
EPAC1 antagonist = EPAC1 (human) antagonism; O95398; EPAC1 GEF assay, Rap1b-BODIPY-GDP exchange fluorescence; Potency, µM (series often up to 115 µM), without a hit: at the highest dose activity change, negative = inhibition, usual class: inhibitors; 360,000 tested, 0.14% active; AID 720709;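 note: potency is the fitted concentration of half-maximal effect; plate controls were vehicle for no effect and positive control for full effect; nearly all actives have a fitted effect of over 50% in size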
EPAC2 antagonist = EPAC2 (human) antagonism | AID 720708 | Potency, µM (top dose mostly 114 µM), without a hit: at the highest dose activity, negative = inhibition, usual class: inhibitors | 360,000 tested, 0.18% active | EPAC2 GEF exchange of Rap1B-BODIPY-GDP, fluorescence; note: potency is the fitted concentration of half-maximal effect; % is set by controls: 0 for no effect and ±100 for the full control effect; nearly all actives have a fitted effect of over 45% in size
* marks the source's active call; other numbers are inactive results; [ ] = dose if it differs, or a comment. Rows were chosen to be rich in hits. Some 0.5% of all compounds tested hit in one or more screens of this group. Unless noted, calls come from the whole dose curve; as a rule, active = well fitted curve in the direction sought with a large enough effect; inconclusive = small, poorly fitted or top-dose-only effect, or another doubt; inactive = no such curve, though single readings can be large; an effect the other way counts as inactive or inconclusive.

What do the screens show for `CN(Cc1ccco1)S(=O)(=O)c1csc(C(N)=O)c1`?
EPAC1 agonist: -6%; EPAC2 ag: -6%; PTHR1 agonist: inactive; TSHR antagonist: -139*; EPAC1 antagonist: -4%; EPAC2 antagonist: 13%

How did COCCNC(=O)C(c1ccc(O)cc1)N(Cc1ccccc1)C(=O)CCC(=O)Nc1nccs1 (stereo not drawn) do in these assays?
EPAC1 agonist: -12%; EPAC2 ag: 4%; PTHR1 agonist: inactive; TSHR antagonist: -3; EPAC1 antagonist: -10%; EPAC2 antagonist: 5%

How did Cc1ccc2oc(=O)c(/C=C(\O)c3ccco3)nc2c1 do in these assays?
EPAC1 agonist: 10%; EPAC2 ag: 100µM*; PTHR1 agonist: inactive; TSHR antagonist: -3; EPAC1 antagonist: 14%; EPAC2 antagonist: 214%

How did COC(=O)c1nccnc1N do in these assays?
EPAC1 agonist: 6%; EPAC2 ag: 1%; PTHR1 agonist: inactive; EPAC1 antagonist: 5%; EPAC2 antagonist: -3%

What do the screens show for `Cc1ccc(N2C(=O)CS(=O)(=O)C23C(=O)N(Cc2ccc(Cl)cc2)c2ccccc23)cc1C` (stereo not drawn)?
PTHR1 agonist: inactive

How did CC1CCCN(c2nc3ccccc3nc2C(C#N)S(=O)(=O)c2ccccc2)C1 (stereo not drawn) do in these assays?
EPAC1 agonist: 56µM*; EPAC2 ag: -511%; PTHR1 agonist: -27%; TSHR antagonist: -30; EPAC1 antagonist: 37%; EPAC2 antagonist: 128%

How did CCN1CCc2c(sc(NC(=O)CSc3ccccc3)c2-c2nc3ccccc3s2)C1 do in these assays?
PTHR1 agonist: -24%

What do the screens show for `CCOc1ccc(C(=O)NCCc2sc3nc(-c4ccc(Cl)cc4)nn3c2C)cc1OCC`?
PTHR1 agonist: inactive

How did Cc1c(Br)c(O)c(Br)c(O)c1/C=N/n1c(-c2ccccc2)n[nH]c1=S do in these assays?
EPAC1 agonist: 4%; EPAC2 ag: 9%; PTHR1 agonist: inactive; TSHR antagonist: 6; EPAC1 antagonist: 56µM*; EPAC2 antagonist: -13%

How did CCOc1ccccc1C(=O)N(Cc1cc(OC)c(OC)c(OC)c1)c1ccccn1 do in these assays?
PTHR1 agonist: inactive

What do the screens show for `CC(NC(=O)COc1ccccc1-c1ccccc1)c1ccccc1` (stereo not drawn)?
EPAC1 agonist: 1%; EPAC2 ag: 6%; PTHR1 agonist: -10%; TSHR antagonist: -7; EPAC1 antagonist: -17%; EPAC2 antagonist: 40µM*

How did CCC12CN3CC(CC)(CN(C1)C3c1ccc(OCc3ccccc3)cc1)C2=O (stereo not drawn) do in these assays?
PTHR1 agonist: 9%

What do the screens show for `O=C(COC(=O)c1c2c(nc3ccccc13)/C(=C/c1ccco1)CC2)NC1CCCC1`?
EPAC1 agonist: -4%; EPAC2 ag: 0%; PTHR1 agonist: -6%; TSHR antagonist: -6; EPAC1 antagonist: inconclusive; EPAC2 antagonist: 0%

What do the screens show for `CCC(C)(C)C1CCc2c(sc(NC(=O)c3ccccc3C(=O)O)c2C#N)C1` (stereo not drawn)?
EPAC1 agonist: -8%; EPAC2 ag: 2%; PTHR1 agonist: -12%; TSHR antagonist: -24; EPAC1 antagonist: 79µM*; EPAC2 antagonist: -16%

How did CC1CCc2c(sc3nc(SCC(=O)O)n(-c4ccccc4)c(=O)c23)C1 (stereo not drawn) do in these assays?
EPAC1 agonist: inconclusive; EPAC2 ag: -2%; PTHR1 agonist: -17%; TSHR antagonist: -11; EPAC1 antagonist: 89µM*; EPAC2 antagonist: -14%

What do the screens show for `Cc1cc(C)cc(OC(C)C(=O)NCCCn2ccnc2)c1` (stereo not drawn)?
EPAC1 agonist: 9%; EPAC2 ag: -5%; PTHR1 agonist: inactive; TSHR antagonist: -104*; EPAC1 antagonist: 0%; EPAC2 antagonist: -11%

Results for Cc1nn2c(-c3cccc(NC(=O)c4ccc(Cl)cc4)c3)nnc2c2ccccc12 ?
PTHR1 agonist: inactive

What do the screens show for `COc1ccc(-c2nc3c4ccccc4ccn3c2Cc2ccccc2C(F)(F)F)cc1OC`?
EPAC1 agonist: -9%; EPAC2 ag: 0%; PTHR1 agonist: -21%; EPAC1 antagonist: -10%; EPAC2 antagonist: -4%

How did CCOc1ccc(-c2cccc(NS(=O)(=O)c3ccccc3C(F)(F)F)c2)nn1 do in these assays?
PTHR1 agonist: -51%

How did N#Cc1c(-c2ccccc2)nc(SCC(=O)N2c3ccccc3Sc3ccccc32)[nH]c1=O do in these assays?
EPAC1 agonist: 9%; EPAC2 ag: 2%; PTHR1 agonist: inactive; TSHR antagonist: -17; EPAC1 antagonist: 79µM*; EPAC2 antagonist: 8.9µM*

What do the screens show for `COc1cc2c(c(OC)c1OC)C(c1ccc3c(c1)OCO3)CC(=O)O2` (stereo not drawn)?
EPAC1 agonist: 4%; EPAC2 ag: 12%; PTHR1 agonist: -1%; TSHR antagonist: -2; EPAC1 antagonist: -1%; EPAC2 antagonist: 40µM*

What do the screens show for `O=C(CCN1C(=O)/C(=C/c2cccs2)SC1=S)Nc1ccc(O)cc1`?
EPAC1 agonist: 3%; EPAC2 ag: 5%; PTHR1 agonist: inactive; TSHR antagonist: 2; EPAC1 antagonist: 10%; EPAC2 antagonist: 6%

Results for CC1CN(c2nc3ccccc3nc2NS(=O)(=O)c2ccccc2)CC(C)O1 (stereo not drawn) ?
EPAC1 agonist: 4%; EPAC2 ag: 7%; PTHR1 agonist: inactive; TSHR antagonist: 3; EPAC1 antagonist: -1%; EPAC2 antagonist: -8%

How did CC1CCCCC1NC(=O)COC(=O)c1c2c(nc3ccccc13)/C(=C/c1ccco1)CC2 (stereo not drawn) do in these assays?
EPAC1 agonist: -36%; EPAC2 ag: -3%; PTHR1 agonist: -16%; TSHR antagonist: 6; EPAC1 antagonist: 45µM*; EPAC2 antagonist: 16%

What do the screens show for `Cc1cc2ccccc2cc1C(=O)c1ccccc1`?
EPAC1 agonist: 7%; EPAC2 ag: 18%; PTHR1 agonist: -26%; EPAC1 antagonist: -13%; EPAC2 antagonist: 8.9µM*

Results for N#CCCN1CCN(Cc2cc(-c3ccccc3)ccc2O)CC1 ?
EPAC1 agonist: 6%; EPAC2 ag: 9%; PTHR1 agonist: 16µM*; TSHR antagonist: 8; EPAC1 antagonist: -3%; EPAC2 antagonist: -4%
